Hits are enriched below; roughly 3% of the tested compounds scored in any of these assays.
SARS PLpro yeast = blocks SARS-CoV papain-like protease in a yeast assay; S. cerevisiae expressing SARS-CoV PLpro, growth rescue; Potency, µM (top dose mostly 32.9 µM), without a hit: at the highest dose activity, positive = growth rescue, hits mostly activators; 330,000 compounds, 0.19% hits; AID 485353; calls by dose curve; further: 0% is about no effect; nearly all actives have a fitted effect of over 55% in size
Sm TGR inh = S. mansoni TGR enzyme inhibition. purified TGR, DTNB reduction, TNB absorbance 405 nm. Potency, µM (top dose mostly 114 µM), without a hit: at the highest dose activity change, negative = inhibition, hits mostly inhibitors. 360,000 compounds, 3% hits; active means well fitted inhibition curve with a large enough effect; inconclusive means small, poorly fitted or top-dose-only effect; inactive means no such curve, though single readings can be large or run the other way; further: on the % scale 0 is the no-effect control and ±100 the full control effect; nearly all actives have a fitted effect of over 60% in size
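First, TGR (20 nM dispensed) and NADPH were mixed with compound. Second, a 15 min room-temperature incubation followed. Third, further NADPH and then DTNB were added to start the reaction. Finally, TNB absorbance was monitored kinetically.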
Starred values were filed as active, the others as inactive; ? = inconclusive; · = not tested or not shown. Potency means the concentration at half of the fitted maximal effect.

SMILES	SARS PLpro yeast	Sm TGR inh
CCOC(=O)c1c(C)[nH]c(C)c1S(=O)(=O)NCC(=O)Nc1cccc(SC)c1	·	-1%
CCOc1cc(/C=N/NC(=O)C(N)=O)cc(Br)c1O	-1%	50µM*
COc1ccc(/C=C2\SC(=O)NC2=S)cc1OC	-31%	18µM*
Cc1ccc(N(CC(=O)NCCSCc2ccco2)S(C)(=O)=O)cc1	2%	45µM*
O=C(NCc1ccc2c(c1)CCN2C(=O)c1ccc(F)cc1)c1ccco1	·	4%
c1ccc(-n2nnnc2Cc2nnnn2-c2ccccc2)cc1	0%	1%
COc1cc2c(cc1OC)C(c1ccc(F)cc1)N(c1cccc(C#N)c1)C(=O)C2 (stereo not drawn)	·	-1%
O=C1CS/C(=N/N=C/c2ccccc2)N1c1ccc(O)cc1	5%	5%
COc1ccccc1C1CC(c2cccs2)=Nc2ccccc2S1 (stereo not drawn)	-4%	0%
Cc1oc2cc(Br)c(O)c(Br)c2c1-c1ccccc1	-12%	10µM*
Cc1ccccc1-c1ccnc2c(-c3ccc(F)cc3)c(C)nn12	·	2%
CCOc1ccc(C(=O)NCC(c2ccco2)S(=O)(=O)c2cccs2)cc1 (stereo not drawn)	·	5.6µM*
CO/N=C(/COc1ccc(F)cc1)c1ccc(OC)cc1	0%	25µM*
COc1cccc(N2C(=O)CC(NNc3nc4ccccc4s3)C2=O)c1 (stereo not drawn)	4%	4%
Cc1cc(C(=O)NN=C2CCCC2)c2ccccc2n1	-2%	-7%
CC(=O)Nc1ccc2oc(C)nc2c1	-1%	9%
O=C(CCC(=O)c1ccc(F)cc1)OC1CCOC1=O (stereo not drawn)	2%	50µM*
COc1cc(/C=N/NP(=S)(c2ccccc2)c2ccccc2)ccc1O	-7%	-9%
CCOC(=O)NNc1ccccc1	-2%	-8%
CCOC(=O)/C=C/C(=O)OCC(=O)Nc1ccc([N+](=O)[O-])cc1	-4%	4µM*
COc1ccc(/C=C/C(=O)c2cc(Br)ccc2O)cc1OC	0%	2%
Cc1cc2cc(C=C(C#N)C#N)c(Cl)nc2cc1C	-17%	3.2µM*
COc1ccc(C2(CNC(=O)/C=C/c3ccco3)CCCC2)cc1OC	3%	3.5µM*
C/C=C/C=C/C(=O)N1CC2(CC(c3cccc(NC(=O)CCCCC)c3)=NO2)C[C@H]1C(N)=O (stereo partly drawn)	-4%	?
O=C(NC(N1CCOCC1)C(Cl)(Cl)Cl)c1ccc(Br)cc1 (stereo not drawn)	-2%	?
SMILES	SARS PLpro yeast	Sm TGR inh
Cc1ccc2nsnc2c1N	-1%	-15%
COc1ccccc1C(=O)Nc1ccc2nc(SCCOc3ccccc3C)sc2c1	·	28%
Cc1ccc(S(=O)(=O)Cn2nnnc2C(C(C)C)N2CCSCC2)cc1 (stereo not drawn)	-8%	?
O=C(N/N=C\c1ccoc1)c1ccco1	-2%	1%
Cc1cn(C)c(CC(=O)NCc2ccccc2Cl)c1C(=O)O	·	-3%
Cc1nc2nc(C)c(CCC(=O)NCc3ccccc3)c(C)n2n1	·	21%
COc1ccc(CNC(=O)Cn2ncn3nc(-c4cccs4)cc3c2=O)cc1	·	-1%
Cc1c(CCO)sc[n+]1CC(=O)OCCC12CC3CC(CC(C3)C1)C2	-4%	5%
Cc1cc(N)ccc1N1CCCC1	-9%	5µM*
Cc1ccc(CNC(=O)C2CCN(S(=O)(=O)c3cn(C)cn3)CC2)cc1	·	-7%
Cc1nc2ccn(Cc3ccco3)c(=O)c2cc1C(=O)NCc1ccc(F)cc1	·	-27%
Cc1ccc(CN2CCCn3nc(C(=O)NCCc4ccc(Cl)cc4)cc3C2=O)cc1	·	16%
Cc1ccc(N(C)C(=O)Cn2ncc3c([nH]c4ccccc43)c2=O)cc1C	·	-1%
Cc1ccc(N2CCn3c2nc2c3c(=O)n(C/C=C/c3ccccc3)c(=O)n2C)cc1C	·	3%
Cc1ccc2oc(=O)c3cc(C(=O)N4CCN(c5ccccc5F)CC4)sc3c2c1	·	-4%
Cc1ccc(/C=C/C(=O)c2ccc(O)cc2)cc1	-5%	-36%
Cc1ccc(C)c(NC(=O)CSc2ccc(-c3ccco3)nn2)c1	?	13µM*
COc1cccc(-c2cnc(NCc3ccccc3Cl)n2C)c1	·	19%
Cc1ccc(CN2CCN(C3CCN(C(=O)c4ccccc4)CC3)C(=O)C2=O)cc1	·	-3%
Cc1c(NS(=O)(=O)c2ccccc2)cc(C(C)C)c(O)c1S(=O)(=O)c1ccc(Cl)cc1	·	1%
COc1cc(NC(=O)Cn2nc(C(F)(F)F)c3c2CCC3)cc(OC)c1OC	·	4%
O=c1c(-c2cc(-c3ccccc3)nc3c2COc2ccccc2-3)coc2ccc(Cl)cc12	·	-5%
Nc1cccc2c1C(=O)N(C(=O)/C=C/c1cccc(F)c1)C2=O	-2%	6.3µM*
O=C(O)COc1cnc2ccccc2n1	0%	-7%
CCc1cc2c(cc3c(=O)n(CC(=O)NCCc4ccccc4)ncn32)s1	·	-7%
SMILES	SARS PLpro yeast	Sm TGR inh
O=C1C(c2ccc(F)cc2)N(Cc2ccccc2Cl)C(=O)CN1C1CCCCC1 (stereo not drawn)	·	4%
Cc1ccc(C)c(CSc2nc3ccncc3n2CC(=O)Nc2ccc(N(C)C)cc2)c1	·	2%
CCN(CC)c1ccc2c(C)c(Cl)c(=O)oc2c1	0%	11%
CCNC(=S)N1CCC(NC(=O)C2CCCCC2)CC1	-2%	10%
Cc1nc2c(c(C)c1CCC(=O)N1CCN(c3ccccc3)CC1)c(=O)n(C)c(=O)n2C	·	-6%
COc1ccc2cc(-c3ccsc3)ncc2c1	-2%	40µM*
Cc1ccc(CN(C)C(=O)c2ccc3c(c2)NC(=O)CS3)o1	-1%	10µM*
CCn1c(O)c(C(C#N)=C2N=c3ccccc3=N2)c2ccccc21	19%	0%
CC1=CN2C(=N)/C(=C/c3ccc([N+](=O)[O-])o3)C(=O)N=C2S1	-95%	3.5µM*
Cc1ccc(C)c(NC(=O)Cn2c(=O)n(CC(=O)NCCc3ccccc3)c(=O)c3ccccc32)c1	·	4%
CC(=O)c1ccc(NC(=S)Nc2cccc(S(=O)(=O)Nc3c(C)n(C)n(-c4ccccc4)c3=O)c2)cc1	1%	14µM*
CSc1nc(-c2ccc(Cl)cc2)c(C#N)c(=O)[nH]1	1%	·
NC(=O)c1ccc(N=Cc2ccc([N+](=O)[O-])s2)cc1	-61%	14µM*

Screening results: PubChem, National Center for Advancing Translational Sciences (NCATS)
